Compound activity (PubChem BioAssay)
Pf Dd2 growth: qHTS Primary assay for Inhibitors of Plasmodium falciparum Dd2 growth in vitro; P. falciparum Dd2 growth, SYBR Green, 72 h; Potency, µM (series often up to 28.9 µM), for inactives: at the top dose activity, negative = inhibition, most hits filed as inhibitors; 120,000 tested, 4.3% active; AID 1347417, 2020; active means well fitted inhibition curve with a large enough effect;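 further: plate controls were DMSO vehicle for no effect and reference drug for full effect; nearly all actives have a fitted effect of over 65% in size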
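Readout: SYBR Green fluorescence, 485 nm excitation, 535 nm emission, after ~16 h lysis at 37C. Before that, Dd2-infected red cells (2.5% hematocrit) grew 72 h with compound, 29 uM top final concentration.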
Starred values were filed as active, the others as inactive; [ ] = dose if it differs, or a comment. This is one part of a sample in which hits are shown more often than they occur. Potency means the concentration at half of the fitted maximal effect.

For COc1ccc(F)c(CN2CCCC3(CCN(c4cc(C)nc(N)n4)C3)C2)c1 (configuration not stated) the results were Pf Dd2 growth 4µM*.
`CNC(=O)[C@@H]1C[C@H](Oc2ccccc2)CN1C(=O)c1cnccn1` gave Pf Dd2 growth 2%.
Screening CC(=O)c1cccc(N2C(=O)[C@@H]3[C@@H](CCN3C(=O)C(C)(C)C)N(Cc3cccc(F)c3)C2=O)c1 returned Pf Dd2 growth inactive.
Screening O=C(c1ccc(F)cc1)n1nc(-c2ccccc2)nc1NCc1ccco1 returned Pf Dd2 growth 32%.
Screening CCCNC(=O)C(NC(=O)c1ccc(C)cc1)C1CCN(C(=O)c2ccc3c(c2)OCO3)CC1 (configuration not stated) returned Pf Dd2 growth inactive.
CCN(Cc1ccccc1)Cc1c(O)ccc2oc(C)c(C(=O)Nc3ccccc3C)c12 was read as Pf Dd2 growth 1.1µM*.
Screening CC1=C(C(=O)Nc2ccc(C)cc2C)C(c2cc(Br)ccc2F)n2ncc(C(=O)Nc3ccc(C)cc3)c2N1 (configuration not stated) returned Pf Dd2 growth 0.89µM*.
Screening Cc1noc(C)c1[S+](=O)([O-])N1CCC2(CC1)CNC(=O)c1ccccc1O2 returned Pf Dd2 growth -21%.
COc1cccc(CNC(=O)Cn2ccn3nc4c(c3c2=O)CCCCC4)c1OC was read as Pf Dd2 growth inactive.
CN1CCCCCC(O)c2cc(C(=O)N3CCc4ccccc43)ccc21 (configuration not stated) was read as Pf Dd2 growth inactive.
`CCc1cc(=O)n(CC(=O)Nc2ccc(OC)c(OC)c2)c(-c2cccc(F)c2)n1` gave Pf Dd2 growth inactive.
O=C(NC1CCCCCC1)c1ccc2c(c1)sc1nc(-c3ccc(F)cc3)cn12 was read as Pf Dd2 growth 6%.
For Cc1nccn1CC(=O)N1CCCC(c2ccc(C(=O)O)cc2)C1 (configuration not stated) the results were Pf Dd2 growth 17%.
COCC(=O)NC[C@@H]1C=C(C)[C@H](Cc2nc3ccc(Cl)cc3[nH]2)C[C@H]1C(C)C was read as Pf Dd2 growth 2.5µM*.
Screening Fc1ccc(CN2CCOC[C@H](Oc3ccccc3)C2)cc1 returned Pf Dd2 growth 13µM*.
`O=C1CN(C(=O)CCC(=O)N2CCC3(CCCCO3)CC2)c2ccccc2N1` gave Pf Dd2 growth -9%.
For CC(C)NC(=O)C[C@@H]1O[C@H](CNC[C@H]2O[C@@H](CC(=O)NC(C)C)[C@H](O)[C@@H]2O)[C@@H](O)[C@H]1O the results were Pf Dd2 growth 34%.
Screening Cc1nc2ccc(C(=O)N3CCC(Cn4cc(CO)nn4)CC3)cc2nc1C returned Pf Dd2 growth -15%.
For CCOCC(=O)N1CCC2(CC1)NCCc1c2[nH]c2ccc(OC)cc12 the results were Pf Dd2 growth -23%.
`CN1C[C@@H](CO)[C@H](NC(=O)c2ccccc2)C1` gave Pf Dd2 growth 11%.
For COc1cc(CN2CCC3(CCN(CC4CC4)CC3)C(CO)C2)ccc1F (configuration not stated) the results were Pf Dd2 growth 8.9µM*.
For COC(=O)CNC(=O)c1nc(-c2cc(Cl)cc(Cl)c2)c2ccccn12 the results were Pf Dd2 growth -11%.
Screening C=CCC1(CO)CCCN(Cc2nc(C)cc(-c3ccccc3)n2)C1 (configuration not stated) returned Pf Dd2 growth 8.9µM*.
For Cc1ccc(-c2cn3c(n2)sc2cc(C(=O)NCCCc4ccccc4)ccc23)c(C)c1 the results were Pf Dd2 growth 5µM*.
For CC1=C(C(=O)Nc2cc(Cl)ccc2C)C(c2ccccc2F)n2ncnc2N1 (configuration not stated) the results were Pf Dd2 growth 10%.
For N#Cc1ccc(CN2CCCC3(COc4ccccc4C(=O)N3)C2)cc1 (configuration not stated) the results were Pf Dd2 growth -24%.
Screening CCc1ccccc1Nc1nn2c(=O)c3ccc(C(=O)Nc4cc(C)cc(C)c4)cc3nc2s1 returned Pf Dd2 growth -2%.
`CCOC(=O)C1(Cc2ccccc2Cl)CCN(S(=O)(=O)c2ccccc2)CC1` gave Pf Dd2 growth -18%.
For COc1cccc(C(=O)N2CCC3(CC2)CC(OC)CCO3)c1 (configuration not stated) the results were Pf Dd2 growth -16%.
CCOC(=O)c1ccc(OCC2c3cc(OC)c(OC)cc3CCN2C(=O)Cc2ccc(OC)c(OC)c2)cc1 (configuration not stated) was read as Pf Dd2 growth 8.9µM*.
`COc1ccc(C(=O)Nc2ccc3c(N4CCCCC4)ncnc3c2)cc1` gave Pf Dd2 growth -22%.
Screening Cc1ccc(C(=O)N2C[C@@H](CO)[C@H](c3ccccn3)C2)c(=O)[nH]1 returned Pf Dd2 growth 30%.
For CCN(C(=O)CCC(=O)NCCc1noc(-c2cccnc2)n1)c1ccccc1 the results were Pf Dd2 growth -3%.
`CCN1CCN(CC(O)COc2cccc(CNCCCc3scnc3C)c2)CC1` (configuration not stated) gave Pf Dd2 growth inactive.
COCCn1nc2n(c1=O)CCN(Cc1sccc1C)CC2 was read as Pf Dd2 growth 27%.
`Cn1cccc1CN1CCC2(C1)C(=O)N(Cc1ccccc1)c1ccccc12` (configuration not stated) gave Pf Dd2 growth -2%.
Screening O=C(CCn1cncn1)N1CCOC(CC(c2ccccc2)c2ccccc2)C1 (configuration not stated) returned Pf Dd2 growth -9%.
`COCC(=O)NC[C@@H]1C=C(C)[C@H](Cc2nc3ccccc3[nH]2)C[C@H]1C(C)C` gave Pf Dd2 growth inactive.
`Cc1ccccc1-n1c(/C=C/c2c(C)n(C)c3ccccc23)nc2ccccc2c1=O` gave Pf Dd2 growth 2.8µM*.
For Cn1cnc(S(=O)(=O)N2CCCC(Cc3noc(C4CC4)n3)C2)c1 (configuration not stated) the results were Pf Dd2 growth -3%.
`COc1ccc(Cl)cc1NC(=O)c1cc(S(=O)(=O)N2CCC(C)CC2)cn1C` gave Pf Dd2 growth 28%.
COc1ccc(CCNC(=O)C(=O)Nc2ccccc2F)cc1 was read as Pf Dd2 growth inactive.
O=C(O)C[C@@H]1CCN(Cc2ccccc2)C[C@@H]1CCN1C[C@@H]2C[C@H](C1)c1cccc(=O)n1C2 was read as Pf Dd2 growth -10%.
`COc1ccccc1-c1ccnc(N[C@H]2CO[C@H]3[C@@H]2OC[C@@H]3NS(=O)(=O)c2ccc(NC(C)=O)cc2)n1` gave Pf Dd2 growth inactive.
`Cc1nnc([C@@H]2CC(F)(F)CN2C(=O)c2ccc3ncccc3c2)o1` gave Pf Dd2 growth inactive.
For Oc1ccccc1CN(CCN1CCCCC1)CC1CCCN(C2CCCC2)C1 (configuration not stated) the results were Pf Dd2 growth inactive.
Screening O=[S+]1([O-])NCC2(CCN(Cc3ccccn3)CC2)Oc2ncccc21 returned Pf Dd2 growth inactive.
Screening COc1cc(C(=O)N2CCc3c([nH]c4ccccc34)C2c2ccc(F)cc2)cc(OC)c1OC (configuration not stated) returned Pf Dd2 growth 4.5µM*.
`CCn1ccc2sc(C)c(C(=O)NCc3cccc(Cl)c3)c2c1=O` gave Pf Dd2 growth -20%.
Cc1ccsc1CN1CCc2nc(N3CCN(C)CC3)[nH]c(=O)c2CC1 was read as Pf Dd2 growth inactive[5.79 µM].
COc1ccc(N2CCN(Cc3cc(=O)oc4ccc(OC)cc34)CC2)cc1 was read as Pf Dd2 growth -13%.
